Results: PubChem BioAssay (NCI)
Compounds without any hit were thinned out: in the full panel of roughly 79,000, 15% have a hit. Activity calls are given as the source filed them. Rule as the data show it: active = growth inhibition above about 70%; inactive = the rest.

How the values were obtained:
[1] = NCI Yeast Anticancer Drug Screen. Data for the rad50 strain (AID 155);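 also: 0% = growth of vehicle-only cultures of the same strain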; conditions: S. cerevisiae rad50 strain growth inhibition, stronger effect = higher value
Summary of the method: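 DNA repair mutant yeast, compound exposure, growth read-out; inhibition is taken relative to vehicle.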

[2] = NCI Yeast Anticancer Drug Screen. Data for the mec2-1 strain (AID 157); conditions: S. cerevisiae mec2-1 strain, stronger effect = higher value
Summary of the method: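 Cells of the genetically defined mec2-1 yeast strain are incubated with test compound. Inhibition of growth is calculated against vehicle-treated controls.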

[3] = NCI Yeast Anticancer Drug Screen. Data for the sgs1 mgt1 strain (AID 161);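 also: 0% = growth of cultures given vehicle only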; conditions: S. cerevisiae sgs1 mgt1 strain, stronger effect = higher value
Summary of the method: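 Genetically altered yeast, compound exposure, growth inhibition relative to vehicle.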

[4] = NCI Yeast Anticancer Drug Screen. Data for the cln2 rad14 strain (AID 165);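 also: 0% = growth equal to vehicle treated cultures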; conditions: S. cerevisiae cln2 rad14 strain, stronger effect = higher value
Summary of the method: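 The screen exposed genetically defined yeast (cln2 rad14) to test compounds and scored growth inhibition relative to vehicle-treated controls.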

[5] = NCI Yeast Anticancer Drug Screen. Data for the bub3 strain (AID 167); conditions: S. cerevisiae bub3 mutant strain, stronger effect = higher value
Summary of the method: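 In this screen, a yeast mutant lacking normal mitotic checkpoint function is challenged with compound. Relative growth versus vehicle gives the inhibition value.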

[6] = NCI Yeast Anticancer Drug Screen. Data for the mlh1 rad18 strain (AID 175); conditions: S. cerevisiae mlh1 rad18 strain growth inhibition, stronger effect = higher value
Summary of the method: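 Compound-treated yeast growth, normalised to vehicle controls. Strain bears defined DNA repair mutations.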

[7] = at 5.0 µM (retest, dose inferred, filed as 0.5)
[8] = at 50.0 µM (retest, dose inferred, filed as 5.0)

Measured: growth inhibition

O=c1oc2ccccc2c(O)c1/C=N\c1nc(-c2ccccc2)cs1
active: [1]; [8] 99% | [2]; [8] 99% | [3]; [8] 100% | [4]; [8] 97% | [5]; [7] 81% | [5]; [8] 100% | [6]; [8] 99% | [6]; at 50.0 µM 91.8%
inactive: [1]; [7] 41% | [1]; at 50.0 µM 8.95% | [2]; [7] 42% | [2]; at 50.0 µM 16.4% | [3]; [7] 53% | [3]; at 50.0 µM 31.9% | [4]; [7] 36% | [4]; at 50.0 µM 36.6% | [5]; at 50.0 µM 17.1% | [6]; [7] 34%

CCN(CC)Cc1cc(Nc2c3ccccc3nc3c2[nH]c2ccccc23)ccc1O
active: [1]; at 50.0 µM 82.5%
inactive: [1]; [7] -6% | [1]; [8] 18% | [2]; [7] 3% | [2]; [8] 5% | [2]; at 50.0 µM 8.85% | [3]; [7] -8% | [3]; [8] -19% | [3]; at 50.0 µM 2.65% | [4]; [7] 44% | [4]; [8] 44% | [4]; at 50.0 µM -3% | [5]; [7] 9% | [5]; [8] 3% | [5]; at 50.0 µM -4.65% | [6]; [7] -1% | [6]; [8] -9% | [6]; at 50.0 µM 33.5%

COc1ccc(C(=O)O)c(-c2c(C(=O)O)ccc(OC)c2OC(C)=O)c1
active: [5]; at 50.0 µM 73%
inactive: [1]; [7] 3% | [1]; [8] 1% | [1]; at 50.0 µM 16.5% | [2]; [7] -5% | [2]; [8] 9% | [2]; at 50.0 µM 3.05% | [3]; [7] -18% | [3]; [8] 7% | [3]; at 50.0 µM -3.85% | [4]; [7] 2% | [4]; [8] -2% | [4]; at 50.0 µM 63.7% | [5]; [7] 0% | [5]; [8] -5% | [6]; [7] 14% | [6]; [8] 13% | [6]; at 50.0 µM 54.6%

O=C(O)C(Cc1ccccc1)N=Cc1ccc(O)cc1 (centres undefined)
inactive: [1]; at 50.0 µM 11.1% | [2]; [7] 58% | [2]; at 50.0 µM 11.8% | [3]; at 50.0 µM 6.8% | [4]; [7] 33% | [4]; at 50.0 µM 43.8% | [5]; [7] 43% | [5]; at 50.0 µM 20.2% | [6]; [7] 68% | [6]; at 50.0 µM -1.05%
active: [1]; [7] 70% | [1]; [8] 97% | [2]; [8] 99% | [3]; [7] 79% | [3]; [8] 98% | [4]; [8] 97% | [5]; [8] 98% | [6]; [8] 98%

CCN(CC)CCNC(=O)c1ccc(N=Cc2cc(Cl)cc(Cl)c2O)cc1
active: [1]; at 50.0 µM 81.2% | [2]; at 50.0 µM 91% | [3]; [8] 97% | [3]; at 50.0 µM 88.8% | [4]; [8] 99% | [4]; at 50.0 µM 84.8% | [5]; [7] 88% | [5]; [8] 97% | [5]; at 50.0 µM 89.2% | [6]; at 50.0 µM 85.7%
inactive: [1]; [7] 48% | [1]; [8] 49% | [2]; [7] 32% | [2]; [8] 48% | [3]; [7] 49% | [4]; [7] 24% | [6]; [7] 46% | [6]; [8] 39%

CC(/C=C/c1ccc(Cl)c(Cl)c1)=N\NC(N)=S
active: [2]; [8] 73% | [3]; [8] 76% | [3]; at 50.0 µM 82.9% | [4]; at 50.0 µM 77.2% | [5]; [8] 82% | [6]; [8] 81% | [6]; at 50.0 µM 80%
inactive: [1]; [7] 37% | [1]; [8] 69% | [1]; at 50.0 µM 61.2% | [2]; [7] 31% | [2]; at 50.0 µM 53.5% | [3]; [7] 48% | [4]; [7] 39% | [4]; [8] 41% | [5]; [7] 29% | [5]; at 50.0 µM 64.4% | [6]; [7] 61%

COC(=O)CSc1n[nH]c(-c2ccc(O)c([N+](=O)[O-])c2)n1
active: [3]; [8] 71% | [3]; at 50.0 µM 75.6%
inactive: [1]; [7] 17% | [1]; [8] 47% | [1]; at 50.0 µM 53.9% | [2]; [7] 31% | [2]; [8] 56% | [2]; at 50.0 µM 53.2% | [3]; [7] 25% | [4]; [7] 40% | [4]; [8] 57% | [4]; at 50.0 µM 65.5% | [5]; [7] 35% | [5]; [8] 51% | [5]; at 50.0 µM 53% | [6]; [7] 30% | [6]; [8] 57% | [6]; at 50.0 µM 57.4%

COc1ccc2oc(-c3ccc(OC)c(OC)c3OC)cc(=O)c2c1
inactive: [1]; [7] -34% | [1]; [8] -26% | [1]; at 50.0 µM 15.7% | [2]; [7] -47% | [2]; [8] -12% | [2]; at 50.0 µM 22% | [3]; [7] -11% | [3]; [8] 50% | [4]; [7] -14% | [4]; [8] 9% | [4]; at 50.0 µM -4.55% | [5]; [7] -15% | [5]; [8] 48% | [5]; at 50.0 µM 51.2% | [6]; [7] -39% | [6]; [8] -7% | [6]; at 50.0 µM 4.8%
active: [3]; at 50.0 µM 70%

S=C(N/N=C/c1ccco1)NC12CC3CC(CC(C3)C1)C2
inactive: [1]; [7] 29% | [1]; at 50.0 µM 2.95% | [2]; [7] 24% | [2]; at 50.0 µM 8.05% | [3]; at 50.0 µM 10.9% | [4]; [7] 51% | [4]; at 50.0 µM -0.25% | [5]; at 50.0 µM 13.4% | [6]; [7] 47% | [6]; at 50.0 µM 26.2%
active: [1]; [8] 94% | [2]; [8] 95% | [3]; [7] 76% | [3]; [8] 96% | [4]; [8] 91% | [5]; [7] 71% | [5]; [8] 93% | [6]; [8] 94%

N=C(N)c1cccc(-c2ccc(-c3ccccc3)o2)c1
active: [1]; at 50.0 µM 92.2% | [2]; [8] 72% | [2]; at 50.0 µM 89.8% | [3]; [8] 94% | [4]; at 50.0 µM 93.8% | [5]; [8] 71% | [5]; at 50.0 µM 79% | [6]; [8] 85% | [6]; at 50.0 µM 97%
inactive: [1]; [7] -3% | [1]; [8] 62% | [2]; [7] 4% | [3]; [7] 0% | [3]; at 50.0 µM 57.2% | [4]; [7] 2% | [4]; [8] 67% | [5]; [7] 3% | [6]; [7] -11%

COc1cc(CNC(=O)CCCCCCCC/C=C/Br)ccc1O
active: [1]; [8] 93% | [1]; at 50.0 µM 84.7% | [2]; [8] 96% | [2]; at 50.0 µM 85.8% | [3]; [8] 92% | [3]; at 50.0 µM 90.5% | [4]; [8] 94% | [4]; at 50.0 µM 85% | [5]; [8] 95% | [5]; at 50.0 µM 87.6% | [6]; [8] 92% | [6]; at 50.0 µM 87.5%
inactive: [1]; [7] -32% | [2]; [7] -7% | [3]; [7] -2% | [4]; [7] -4% | [5]; [7] -4% | [6]; [7] -16%

CN(C)c1ccc(C(=O)C2CCCC(C)(C)C2)cc1 (centres undefined)
inactive: [1]; [7] 22% | [1]; [8] 65% | [2]; [7] 24% | [3]; [7] 13% | [4]; [7] 7% | [4]; [8] 27% | [5]; [7] 57% | [5]; [8] 47% | [6]; [7] 24% | [6]; [8] 68%
active: [1]; at 50.0 µM 90.7% | [2]; [8] 78% | [2]; at 50.0 µM 93.5% | [3]; [8] 77% | [3]; at 50.0 µM 91.5% | [4]; at 50.0 µM 88.3% | [5]; at 50.0 µM 86.9% | [6]; at 50.0 µM 94.8%

CN(C)CCCNc1cc(O)c2c(c1O)C(=O)c1ccccc1C2=O
inactive: [1]; [7] 22% | [2]; [7] 18% | [3]; [7] 26% | [4]; [7] -16% | [5]; [7] 13% | [6]; [7] 16%
active: [1]; [8] 98% | [1]; at 50.0 µM 99.2% | [2]; [8] 94% | [2]; at 50.0 µM 97.6% | [3]; [8] 96% | [3]; at 50.0 µM 98.3% | [4]; [8] 94% | [4]; at 50.0 µM 94.8% | [5]; [8] 97% | [5]; at 50.0 µM 98.3% | [6]; [8] 98% | [6]; at 50.0 µM 99%
